Data as given in ChEMBL document CHEMBL4513135, “CO-ADD screening of IQOG CSIS (Spain) compounds”.
Results with a measured potency or affinity are listed apart.

Experiments:
[1] = test system: Klebsiella pneumoniae; conditions: Concentration 32 ug.mL-1; ASSAY_TEST Inhibition of Bacterial Growth; detection method Absorption (OD600); MEDIA CAMHB; plate type 384well; NBS; CORNING #3640; time 18 hr
[2] = test system: Candida albicans; conditions: 32 ug/mL
[3] = test system: Cryptococcus neoformans; conditions: Concentration 32 ug.mL-1; ASSAY_TEST Inhibition of Fungal Growth; detection method Resazurin; Absorption (OD600-OD570); plate type 384well; NBS; CORNING #3640

| SMILES | Inhibition [1] | Inhibition [2] | Inhibition [3] |
| --- | --- | --- | --- |
| Cc1ccc(C=C2N=C(c3ccccc3)OC2=O)cc1 | 9.43% | -0.14% | -5.42% |
| CCOc1nc2nc(CCc3ccccc3)ccc2c(-c2ccccc2)c1C#N | 1.47% | 7.93% | -42.89% |
| O=C(N/N=C/c1c[nH]c2ccccc12)c1ccco1 | 12.93% | 1.93% | -1.51% |
| C#CCNc1nc(NCCC2CCN(Cc3ccccc3)CC2)c(C#N)cc1C#N | -4.95% | 3.57% | -89.93% |
| Nc1c2c(nc3c1c1ccccc1n3Cc1ccccc1)CCCC2 | 9.09% | 1.09% | -84.21% |
| N#Cc1cc(C#N)c(Cl)nc1Cl | 2.35% | 33.1% | 24.8% |
| NNC(=O)c1cc2ccccc2n1Cc1ccccc1 | -14.14% | -0.41% | -2.53% |
| C#CCN(C)Cc1cc2cc(OCc3ccccc3)ccc2n1C.O=C(O)C(=O)O | 16.32% | 2.13% | -91.88% |
| N#Cc1c(N)nc(S)c(C#N)c1-c1ccccc1 | 24.85% | 0.7% | 1.04% |
| N#CC1=C(Cl)Oc2c(ccc3ccccc23)C1c1cccc([N+](=O)[O-])c1 (stereo not given) | 4.09% | 6.77% | -37.01% |
